Assay results as given in PubChem BioAssay (EPA / NIEHS).
Records with an inconclusive call do not appear. The source made the active and inactive calls. Rule for the calls: active = hit-call score of the fitted dose curve at least 0.9, where 1 is the maximum; inconclusive = response in the unintended direction; inactive = score below 0.9.

What was measured:
[1] = VALA_TUBHUV_Antagonist_CellCount: Viability Assessment in the VALA Sciences human Umbilical Vein Endothelial Tubule Formation (TUBHUV) Antagonism Assay (AID 2284310)
Outline: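 HUVEC co-cultured with HDF (1:3) 3 days in 10 ng/ml VEGF, then 3 days with compounds in VEGF medium. Fixed, nuclear stain and CD31 immunofluorescence, imaged; cell counts fitted versus 0.1% DMSO, loss of signal read as lower viability.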

[2] = VALA_MIGHUV2_WoundArea: VALA Sciences human Umbilical Vein Endothelial Cell Migration (MIGHUV) Assay, Area of Scratch Wound after Recovery (AID 2284316)
Outline: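 HUVEC seeded at 9000 cells/well, scratched after 24 h; test chemical added within 30 min, 6-point concentration response in triplicate (0.1% DMSO vehicle). After 24 h wound recovery, cells fixed and Hoechst-stained nuclei in wound area imaged; Cytochalasin D reference control.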

[3] = VALA_MIGHUV1_ScratchOnly_CellCount: Viability Assessment in the VALA Sciences human Umbilical Vein Endothelial Cell Migration (MIGHUV) Assay, Scratch Wound Inhibited Recovery (AID 2284327)
Protocol: VALA_MIGHUV1_ScratchOnly is a cell-based, multiplexed assay that uses umbilical vein-derived endothelial cells (HUVEC). Measurements were taken 24 hours after chemical dosing in a 96-well plate.VALA_MIGHUV1_ScratchOnly_CellCount is the one of two assay components measured from the VALA_MIGHUV1_ScratchOnly assay. It is designed to make measurements of viability, a form of viability reporter, as detected with fluorescence intensity signals by HCS Fluorescent Imaging technology. Data from the assay component VALA_MIGHUV1_ScratchOnly_CellCount was analyzed at the endpoint, VALA_MIGHUV1_ScratchOnly_CellCount, in the positive analysis fitting direction relative to DMSO as the negative control and baseline of activity. Using a type of viability reporter, loss-of-signal activity can be used to understand viability. To generalize the intended target to other relatable targets, this assay endpoint is annotated to the cell cycle intended target family, where the subfamily is cell count.
Cells were seeded on 384-well microplates (day-0) at a density of 9000 cells per well for detection of wound area recovery or 4000 cells per well for detection of beta-catenin (CTNB) immunoreactivity and incubated in Endothelial Cell Growth Medium (CAI, San Diego; catalog 211-500). After 24 hours of culture, the HUVEC plates were scratched using a custom scratch head with the Bravo liquid handling system. […]

Measured: outcome

COCc1cnc(C2=NC(C)(C(C)C)C(=O)N2)c(C(=O)O)c1 (stereo not drawn)
inactive: all assays above
